Hits are enriched below; roughly 19% of the tested compounds scored in any of these assays.
HT1080 IDH1KD tx: kills HT-1080 cells with IDH1 knockdown; HT-1080 IDH1 knockdown viability, ATP luminescence, 48 h; Potency, µM (highest dose often 46.1 µM), inactives show at the top dose activity, negative = toxicity, hits mostly cytotoxic; 360,000 tested, 2% active; AID 686971;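 also: potency is read from the fitted curve at half-maximal effect; 0% = DMSO wells and -100% = cell-free medium wells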
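IDH1KD HT-1080 cells, 750/well, RPMI + 5% FBS; compound pinned after 2 h settling; 48 h, 37 °C; CellTiter-Glo luminescence; % activity normalised to DMSO and no-cell wells; curves fitted, classed by r2 and efficacy.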
ELG1 repair inh: ELG1-dependent DNA repair inhibition; Potency, µM (series often up to 46.1 µM), for inactives: at the highest dose activity change, negative = inhibition, hits mostly inhibitors; 330,000 tested, 2.3% active; HEK293T ELG1-luciferase reporter, luminescence, 16 h; DNA damage induced by 5-fluorouridine; also: potency is read from the fitted curve at half-maximal effect; nearly all actives have a fitted effect of over 55% in size
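Overnight (16 hr) co-exposure of 2,000 cells/well to 5-fluorouridine and compound at 37 °C preceded detection. Luciferase was quantified via ONE-Glo luminescence; loss of signal denotes inhibition.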
DT40 TDP1 no CPT: qHTS for Inhibitors of human tyrosyl-DNA phosphodiesterase 1 (TDP1): qHTS in cells in absence of CPT. AID 686978, 2013. Potency, µM (doses to about 46.2 µM), inactives show top-dose activity change, negative = growth inhibition, usual class: inhibitors. DT40 Tdp1-/- hTDP1 cells, no CPT, ATP luminescence, 48 h. 420,000 tested, 15% active; also: potency is read from the fitted curve at half-maximal effect; nearly all actives have a fitted effect of over 55% in size
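Luminescent ATP content (CellTiter-Glo) served as the growth readout. Knockout chicken DT40 cells expressing human TDP1 were exposed to compounds without camptothecin for a minimum 48 hr at 37 °C.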
DT40 TDP1 CPT: DT40-hTDP1 cell growth loss with CPT | chicken DT40 Tdp1-/-;hTDP1 cells + 20 nM CPT, ATP luminescence, 48 h | Potency, µM (highest dose often 46.2 µM), for the others: at the top dose activity change, negative = growth inhibition, actives largely listed as inhibitors | 420,000 tested, 12% active; also: potency is read from the fitted curve at half-maximal effect; nearly all actives have a fitted effect of over 55% in size
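Cell growth measured by CellTiter-Glo luminescence after a minimum 48 h, 37 C compound exposure with 20 nM CPT in Tdp1-knockout DT40 cells stably expressing hTDP1, seeded 400/well; qHTS titration format.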
HT1080NT lethal: kills 2HG-producing HT-1080-NT fibrosarcoma cells | HT-1080-NT fibrosarcoma viability, CellTiter-Glo ATP luminescence, 48 h | Potency, µM (titrated, usually from 46.1 µM), inactives show top-dose activity, negative = less viability, actives largely listed as cytotoxic | 360,000 tested, 1.6% active | AID 686970;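 also: NT is the 2HG producing partner of a matched IDH1 knockdown line; potency is read from the fitted curve at half-maximal effect; 0% = DMSO-treated cells and -100% = media-only wells without cells; nearly all actives have a fitted effect of over 55% in size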
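A 48-hour cytotoxicity screen used HT-1080-NT cells plated 2 hours before compound delivery. ATP-based CellTiter-Glo luminescence measured viability, normalized to DMSO and no-cell controls.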
IL1B secr inh: blocks inflammasome-driven IL-1 beta release. 360,000 tested, 4.7% active. THP-1 LPS/ATP IL-1B secretion, AlphaLISA, 16 h; hits give low values. activity change, % at 57.5 µM; in the data active = activity change below about -50%; inconclusive = mostly about -30% to -49%
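THP-1 cells pretreated 1 hr with compounds (up to 57.5 uM final), then stimulated with LPS (250 ng/mL final) plus ATP (1.25 mM final); secreted IL-1B measured by AlphaLISA after 16 hr, decreased signal indicating inhibition.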
Numbers without * were called inactive; ? = inconclusive; . = no result given; [ ] = dose if it differs, or a comment. Unless noted, calls follow the shape of the dose curve; as a rule, active = well fitted curve in the direction sought with a large enough effect; inconclusive = small, poorly fitted or top-dose-only effect, or another doubt; inactive = no such curve, though single readings can be large; an effect the other way counts as inactive or inconclusive. Unless noted, % is scaled to controls: 0 for no effect and ±100 for the full control effect.

SMILES | HT1080 IDH1KD tx | ELG1 repair inh | DT40 TDP1 no CPT | DT40 TDP1 CPT | HT1080NT lethal | IL1B secr inh
O=c1c(NCc2ccccc2Cl)nccn1-c1ccccc1 | . | . | 0% | -18% | . | .
S=C(Nc1ccccc1)Nc1ccc(Br)cn1 | -3% | 3% | 3.7µM* | 6.5µM* | -7% | 0
CC(=O)N1CCN(C(=O)c2sc3ncnc(NCC4CCCO4)c3c2C)CC1 (configuration not stated) | . | . | -11% | -14% | . | .
Cc1ccccc1Nc1nnc(-c2ccc(C)c(S(=O)(=O)N3CCOCC3)c2)c2ccccc12 | . | . | 16µM* | ? | . | .
O=C1NC[C@@H](CCCCN2CCN(CCc3ccc(O)cc3)C(=O)C2=O)N(Cc2ccccc2)C1=O | ? | . | -4% | 15% | 21% | 49
COc1nc2c(C)cccc2cc1-c1noc(-c2ccco2)n1 | -3% | ? | 0.15µM* | -43% | -2% | 5
Cc1cccc(C)c1NC(=O)CNC(=O)c1ccc2ccccc2n1 | -3% | -1% | -2% | -15% | -9% | 38
CC(C)(C)OC(=O)N1CCC(c2cc(=O)n3[nH]cc(C(=O)Nc4ccc(F)c(Cl)c4)c3n2)CC1 | 0% | 22% | 5% | 2% | -1% | 15
Cc1c(NC(=O)c2cc(Br)ccc2Cl)cccc1-n1cnnn1 | 8% | -15% | -6% | -8% | -9%[9.24 µM] | -28
Cc1cc(C(=O)NN)c(C)o1 | 4% | 3% | 11% | 1% | -22% | 0
O=[N+]([O-])c1cc(S(=O)(=O)N2CCOCC2)ccc1OCc1cccc(Cl)c1 | -1% | 5% | -17% | ? | 1% | 5
CC(=O)Nc1ccc(NC(=O)C(C)OC(=O)C2(c3ccccc3F)CCCC2)cc1 (configuration not stated) | -26% | -19% | ? | ? | 4%[9.24 µM] | 61
CC1CCCN(S(=O)(=O)c2ccc(NC(=O)C3CCN(C(=O)c4ccco4)CC3)cc2)C1 (configuration not stated) | -17% | ? | 13µM* | 21µM* | -7% | 15
CC1(C)CC(=O)C(C(O)c2ccccc2)C(C)(C)N1 (configuration not stated) | -1% | -15% | 8% | -3% | -11% | 25
CC1(C(=O)NCc2cccc3ccccc23)CCN1Cc1cccc2c1OCO2 (configuration not stated) | ? | . | 15µM* | 23µM* | ? | ?
COc1ccc(NC(=O)CN2CCN(c3ccccn3)CC2)cc1Cl | 8% | ? | 3% | 2% | 7% | 0
COc1cccc(CNc2ccccc2O)c1OCc1ccccc1F | -19% | ? | ? | 23µM* | -18% | -92*
COc1ccccc1N1CCN(C(=O)C2CCN(C(=O)c3cccc(Cl)c3)CC2)CC1 | -4% | 1% | ? | ? | -8% | 24
C=CC[C@@H](CC(=O)N(CCO)Cc1ccccc1)C(=O)N[C@H](COC(=O)[C@H](CC=C)CC(=O)OC(C)(C)C)Cc1c[nH]c2ccccc12 | ? | ? | 16µM* | 23µM* | -27% | -59*
CCc1nnc(NC(=O)CSc2ccc(-c3ccc(F)cc3)nn2)s1 | . | 13% | . | . | . | .
CN(C(=O)c1cnn(-c2nccc(-c3ccccc3C(F)(F)F)n2)c1C1CC1)C1CCOC1 (configuration not stated) | . | . | -17% | ? | . | .
C#CCN(C(=O)c1ccc(OC2CCN(C(=O)CCOC)CC2)cc1)C1CCCCC1 | -9% | -17% | ? | 23µM* | 1% | 49
COCCCNC1=C(Cl)C(=O)c2ccccc2C1=O | -8% | ? | ? | ? | ? | -7
O=C(NCc1cn(-c2ccccc2)nc1-c1ccc(F)cc1)c1cccc([N+](=O)[O-])c1 | -5% | ? | ? | ? | -10% | -75*
COc1cc(CN2C[C@@H](CO)O[C@@H](n3cnc4c(NC5CCCC5)ncnc43)C2)cc(OC)c1OC | 8% | . | ? | -7% | 11% | -9
SMILES | HT1080 IDH1KD tx | ELG1 repair inh | DT40 TDP1 no CPT | DT40 TDP1 CPT | HT1080NT lethal | IL1B secr inh
COc1ccc(CNC(=O)C/C(C)=N/NC(=O)c2ccc(OC)cc2OC)cc1 | 3% | 14% | -4% | 3% | -5% | -55*
COc1ccc(CNc2oc(/C=C/c3cccc(OC)c3)nc2C#N)cc1 | . | . | 23µM* | 23µM* | . | .
COc1ccc(S(=O)(=O)N(CC(=O)N2CCN(c3ccccc3OC)CC2)c2ccccc2)cc1 | -23% | 21µM* | 12µM* | 21µM* | -22% | -8
CC(CCc1ccc(O)cc1)NCCc1ccc(O)c(O)c1 (configuration not stated) | ? | . | 15µM* | 27µM* | ? | ?
COc1ccc2[nH]c(=O)c(CN(C(=O)c3cccnc3)c3ccccc3)cc2c1 | 2% | 15% | -26% | -20% | 6% | -16
COc1ccc(-n2ncc3c(NCCCn4ccnc4)ncnc32)cc1 | -3% | 0% | -13% | -12% | 9% | 8
O=C(CSc1ccc(Cl)cc1)N1CCN(c2c(Cl)cccc2[N+](=O)[O-])CC1 | -28% | ? | 15µM* | 16µM* | -29% | -14
COc1ccc(C(=O)N2CCC3(CCCN(C(=O)NC(C)C)C3)CC2)cc1 | . | . | -2% | 4% | . | .
COc1cc(-c2nnn(CC(=O)Nc3ccc(OC(F)(F)F)cc3)n2)cc(OC)c1OC | . | . | 7.3µM* | 21µM* | . | .
O=C(Cc1ccccc1)Nc1cccc([N+](=O)[O-])c1 | -2% | 5% | 14% | 5% | -3% | -15
COC(=O)[C@H](Cc1ccccc1)NC(=O)N1CCN(Cc2ccccc2)CC1 | ? | -11% | 26µM* | ? | 0% | -13
Cc1ccc(CCNC(=O)CCn2nc(-c3ccccc3)ccc2=O)cc1 | . | . | -46% | ? | . | .
CCN(CC)CCN1C(=O)C(=O)/C(=C(/O)c2ccc(S(=O)(=O)N3CCOCC3)cc2)C1c1ccc(C(C)C)cc1 (configuration not stated) | 6% | 2% | 0% | -8% | 4% | -7
CCC(=O)N1CCc2cc(S(=O)(=O)CCC(=O)N3CCN(c4cccc(Cl)c4)CC3)ccc21 | . | . | 9.2µM* | 21µM* | . | .

Source: PubChem BioAssay
